Experimental data published in article PMC10726135, “HNF4α isoforms regulate the circadian balance between carbohydrate and lipid metabolism in the liver”.
Whole data set: some 18,000 sequences, median “log2 normalized intensity” near 0.39, cut for the highest 2% near 6.6. The list comes from a sample in which the highest values are over-represented; it also holds similar and randomly drawn sequences.

molecular target: T1, HNF4alpha2 (COS-7 nuclear extract) (Homo sapiens, UniProt P41235 1-474); test: protein-binding microarray; COS-7 nuclear extract on double-stranded Agilent 4x180k PBM; binding buffer, salt, pH and temperature not given in the material; high values mean tight binding; settings: chain copies: 2; label: 3' end of strand 1 on the slide; dsDNA, one strand shown
T1 sequence: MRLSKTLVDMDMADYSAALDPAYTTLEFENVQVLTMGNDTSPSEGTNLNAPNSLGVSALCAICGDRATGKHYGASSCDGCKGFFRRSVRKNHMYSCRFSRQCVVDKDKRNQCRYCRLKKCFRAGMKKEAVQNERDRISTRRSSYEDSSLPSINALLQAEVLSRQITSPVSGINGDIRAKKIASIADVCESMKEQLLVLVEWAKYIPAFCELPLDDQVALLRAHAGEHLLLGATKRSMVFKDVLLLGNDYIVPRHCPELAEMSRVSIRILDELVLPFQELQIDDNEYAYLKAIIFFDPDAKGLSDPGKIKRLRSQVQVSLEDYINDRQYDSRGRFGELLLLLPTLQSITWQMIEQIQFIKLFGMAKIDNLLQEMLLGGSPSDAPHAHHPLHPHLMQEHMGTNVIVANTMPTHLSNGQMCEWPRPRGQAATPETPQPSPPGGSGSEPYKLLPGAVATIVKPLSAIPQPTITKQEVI
Summary of the method: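 Nuclear extracts came from COS-7 cells transiently transfected by CaPO4 with a human HNF4α isoform expression vector. They were applied to a custom Agilent SurePrint G3 4x180k array of ~60-nt oligonucleotides, made double-stranded, with ~44,000 test sequences spotted in quadruplicate. Bound HNF4α was imaged at 2-µm resolution on an Agilent G2565CA scanner. Binding signal was taken as background-corrected, normalized gProcessedSignal from Agilent software.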

Question: How did the binding signal turn out when “ATGAAGATATATTCCTTCAGGAAGGCCTGTGCCTAGGGAGATTAGAGTATCGGTCGA” was run?
Answer: 0.708 log2 normalized intensity

Question: With “GTAGAGACCTGTCTTCCTGGTGACCTTTGTGCCTAGGGAGATTAGAGTATCGGTCGA” as the sequence, how does the binding signal read?
Answer: 7.11 log2 normalized intensity

Question: How did the binding signal turn out when “AGCAGCCTCAGTGGCTCACAAATGGAGTTTGCCTAGGGAGATTAGAGTATCGGTCGA” was run?
Answer: 0.801 log2 normalized intensity

Question: How did the binding signal turn out when “CACCTTCTTCCTAGGCAATCCCATGACCTTGCCTAGGGAGATTAGAGTATCGGTCGA” was run?
Answer: 3.25 log2 normalized intensity

Question: With “AGAGCACATTCTTCCATATAACCCTTGAACGCCTAGGGAGATTAGAGTATCGGTCGA” as the sequence, how does the binding signal read?
Answer: 3.6 log2 normalized intensity

Question: Which binding signal does the source give for “AGGCCCTCGGCATCATGCCCTTTGGCCCCCGCCTAGGGAGATTAGAGTATCGGTCGA” here?
Answer: 7.28 log2 normalized intensity

Question: “ACCTTTAGCACCGTAAGAGAGTATTTCCCAGCCTAGGGAGATTAGAGTATCGGTCGA” was tested. Which binding signal did it give?
Answer: 1.13 log2 normalized intensity

Question: How did the binding signal turn out when “AACCTTCATCTCTCTTTGTTGACATCTGCTGCCTAGGGAGATTAGAGTATCGGTCGA” was run?
Answer: 0.528 log2 normalized intensity

Question: With “TCTGATACATTGGACAACTGTACTTTGGACGCCTAGGGAGATTAGAGTATCGGTCGA” as the sequence, how does the binding signal read?
Answer: 7.2 log2 normalized intensity

Question: With “CAGCCTGGAGGAGGGCGAGGCCGAGCCTCAGCCTAGGGAGATTAGAGTATCGGTCGA” as the sequence, how does the binding signal read?
Answer: -0.906 log2 normalized intensity

Question: How did the binding signal turn out when “GAAGGAGAGAGAGGGAGAGTGGCCTTTGGAGCCTAGGGAGATTAGAGTATCGGTCGA” was run?
Answer: 2.89 log2 normalized intensity

Question: How did the binding signal turn out when “TTCTGTCCTCTCAAAGTCCACCCGGCCAGCGCCTAGGGAGATTAGAGTATCGGTCGA” was run?
Answer: 4.04 log2 normalized intensity

Question: “CTGTACACTTACAAGTGTACAAAGGTCACTGCCTAGGGAGATTAGAGTATCGGTCGA” was tested. Which binding signal did it give?
Answer: 7.61 log2 normalized intensity

Question: With “AGGAGTGTCTTTCTCCTTGAACACAGTGTTGCCTAGGGAGATTAGAGTATCGGTCGA” as the sequence, how does the binding signal read?
Answer: 1.25 log2 normalized intensity

Question: How did the binding signal turn out when “TAACGGTGAGGGAGGAGACTTTGACCTCTGGCCTAGGGAGATTAGAGTATCGGTCGA” was run?
Answer: 6.61 log2 normalized intensity

Question: With “ACCTTTGACCCTTCTCTGGGAGAAAGGGAGGCCTAGGGAGATTAGAGTATCGGTCGA” as the sequence, how does the binding signal read?
Answer: 2.99 log2 normalized intensity

Question: With “GAATTTGGACTTTGCACTAAAAGCCATGAGGCCTAGGGAGATTAGAGTATCGGTCGA” as the sequence, how does the binding signal read?
Answer: 5.86 log2 normalized intensity

Question: Which binding signal does the source give for “AGTCTTGAGTCCCAAAGTCCAAAGGCAGTCGCCTAGGGAGATTAGAGTATCGGTCGA” here?
Answer: 2.83 log2 normalized intensity

Question: How did the binding signal turn out when “AAGTTCAAGTAGATAAAATCAAACAGATGTGCCTAGGGAGATTAGAGTATCGGTCGA” was run?
Answer: 1.02 log2 normalized intensity

Question: “GGCGTGACCCCCACTGCCTGCCTGCCAACTGCCTAGGGAGATTAGAGTATCGGTCGA” was tested. Which binding signal did it give?
Answer: 2.89 log2 normalized intensity

Question: “TCCCACTAGGTGGCGCTGTTGACCTTGAAAGCCTAGGGAGATTAGAGTATCGGTCGA” was tested. Which binding signal did it give?
Answer: 3.09 log2 normalized intensity

Question: How did the binding signal turn out when “ATTAGAGAACATGTACTTTGTACTGCTTATGCCTAGGGAGATTAGAGTATCGGTCGA” was run?
Answer: 4.15 log2 normalized intensity

Question: With “TCACACACACACACACACACACCCCACACAGCCTAGGGAGATTAGAGTATCGGTCGA” as the sequence, how does the binding signal read?
Answer: 1.75 log2 normalized intensity

Question: With “ACCTTTGTCCTCATTGAGCCCTCCCCTTGTGCCTAGGGAGATTAGAGTATCGGTCGA” as the sequence, how does the binding signal read?
Answer: 4.33 log2 normalized intensity
